Sampled rows, rich in hits. Any-hit rate of the full collection: about 1.4%.
Statin myotox sup – suppression of simvastatin myotoxicity; rescue of ATP level, % at 7.49 µM; C2C12 myotubes + simvastatin, ATP luminescence, 48 h; scaled: DMSO 0, geranylgeraniol control 100; actives 0.78% (n = 330,000);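 active = mean ATP rescue above about 67%, or every replicate alone reaching that limit, limit read from the data, passing the limit was not always enough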;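 also: myotubes were challenged with 10 µM simvastatin during compound exposure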
CFTR F508del cor – CFTR F508del correction in bronchial cells. activity (quench increase), % at 7.58 µM. CFBE cells, YFP halide quenching; stimulated with forskolin plus potentiator P3; % fluorescence drop versus neutral controls. actives 0.36% (n = 350,000);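 active = mean added fluorescence quench of at least 8% versus neutral control, with both replicates also reaching 8%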;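 also: cells transiently co-express mutant CFTR-F508del with the halide-sensitive YFP; corrector assay measuring rescue of mutant channel to the surface after 24 h compound exposure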
PglD DTNB – PglD (C. jejuni) enzyme inhibition; purified PglD enzyme, DTNB colorimetric CoA detection; inhibition, % at 12.5 µM; actives 0.098% (n = 360,000); AID 602405; in the data active = inhibition above about 16%, passing the limit was not always enough
ARNT-TACC3 inh – disruptors of human ARNT/TACC3 interaction; AID 623870; actives 0.66% (n = 390,000); Q9Y6A5; AlphaScreen His-ARNT PAS-B/GST-TACC3 binding, luminescence; TACC3 fragment carries E629A point mutation; inhibition, % at 9.99 µM;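 active = mean inhibition of replicates at least 50% and at least half of replicates each reaching 50%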;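 also: 0% = complete ARNT plus TACC3 wells and 100% = ARNT alone without TACC3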
* marks the source's active call; other numbers are inactive results.

For CCOc1ccc(N(C)S(=O)(=O)c2ccc(-c3cc(C)no3)s2)cc1 the results were Statin myotox sup -23, CFTR F508del cor 4, PglD DTNB -3 and ARNT-TACC3 inh -3.
`C=CCn1c(Cc2csc(N)n2)nnc1SCc1ccc(C(=O)OC)cc1` gave Statin myotox sup 59, CFTR F508del cor 6, PglD DTNB 4 and ARNT-TACC3 inh 28.
`O=C(C[C@@H]1CC[C@H]2[C@@H](COC[C@H](O)CN2C(=O)c2ccncc2)O1)NCc1cccc(F)c1` gave Statin myotox sup -11, CFTR F508del cor 0, PglD DTNB -3 and ARNT-TACC3 inh 0.
Screening COc1ccc(NC(=O)N2CC3(C2)CN(CC2CC2)[C@H](CO)c2c3c3ccc(OC)cc3n2C)cc1 returned CFTR F508del cor 0.
CC1(c2ccccc2)CC(C)(C)N2C(=O)C3(C(C#N)=C(N)Oc4cc(O)ccc43)c3cccc1c32 (configuration not stated) was read as Statin myotox sup 87*, CFTR F508del cor 3, PglD DTNB -3 and ARNT-TACC3 inh 10.
For O=C(c1ccccn1)N1C[C@@H]2[C@H](c3ccccc31)[C@H](CO)N2C(=O)C1CC1 the results were Statin myotox sup -7, CFTR F508del cor 0, PglD DTNB 6 and ARNT-TACC3 inh 49*.
CCC(=O)N1CC2(CN(Cc3ccc(Cl)cc3)C2)c2c(n(C)c3cc(OC)ccc23)[C@@H]1CO was read as CFTR F508del cor 3.
CNC(=O)c1sc(SC)cc1-c1ccc(Cl)cc1 was read as Statin myotox sup 9, PglD DTNB 4 and ARNT-TACC3 inh -3.
CCOC(=O)C1C(c2cc(OC)c(OC)c(OC)c2)NC(=S)NC1(O)C(F)(F)F (configuration not stated) was read as Statin myotox sup 101* and PglD DTNB -2.
`C/C=C/c1ccc([C@H]2[C@@H](CO)N(Cc3ccccn3)[C@@H]2CNC(=O)CC)cc1` gave Statin myotox sup 11, CFTR F508del cor 1, PglD DTNB 0 and ARNT-TACC3 inh 23.
Screening C[C@H](CO)N1C[C@H](C)[C@@H](CN(C)Cc2ccc(C(F)(F)F)cc2)Oc2ccc(NC(=O)C3CCCCC3)cc2CC1=O returned Statin myotox sup 71*, CFTR F508del cor 4, PglD DTNB -7 and ARNT-TACC3 inh 12.
`C=CCOc1cc(C)nc(-c2ccccc2O)n1` gave Statin myotox sup -2, PglD DTNB -3 and ARNT-TACC3 inh -2.
`C[C@H]1CN([C@@H](C)CO)C(=O)c2cccc(N(C)C)c2O[C@@H]1CN(C)Cc1ccc(Cl)c(Cl)c1` gave Statin myotox sup 95*, CFTR F508del cor -1, PglD DTNB 4 and ARNT-TACC3 inh 7.
Cc1noc(C)c1NC(=O)Nc1cccc2c1O[C@H](CN(C)CC1CCCCC1)[C@H](C)CN([C@H](C)CO)C2=O was read as Statin myotox sup 23, CFTR F508del cor -3, PglD DTNB 18* and ARNT-TACC3 inh -4.
`CN=c1scc(-c2cccs2)n1/N=C/c1ccc(O)c(O)c1O` gave CFTR F508del cor 1 and ARNT-TACC3 inh 60*.
O=C(NC[C@@H]1[C@@H](c2ccccc2)[C@@H](CO)N1Cc1ccccn1)NC1CCCC1 was read as CFTR F508del cor 1.
`COc1ccc(C(=O)N2CCC(C(=O)NCc3ccccn3)CC2)cc1` gave Statin myotox sup 114*, PglD DTNB 3 and ARNT-TACC3 inh 44.
CCC(Sc1nc(C)cc(C)n1)C(=O)Nc1cc(C)on1 (configuration not stated) was read as CFTR F508del cor 2 and ARNT-TACC3 inh -7.
`COc1ccc(CNc2ncnc3cc(OC)c(OC)cc23)cc1` gave Statin myotox sup 111*, PglD DTNB 5 and ARNT-TACC3 inh 0.
`COc1ccc(C(=O)O)cc1S(=O)(=O)N1CCCc2ccccc21` gave Statin myotox sup 2, CFTR F508del cor 1, PglD DTNB -3 and ARNT-TACC3 inh 11*.
Screening COC(=O)c1cc(=O)n(CCc2ccccc2F)c(=Nc2ccc(F)c(Cl)c2)s1 returned Statin myotox sup 110*, CFTR F508del cor 1, PglD DTNB 1 and ARNT-TACC3 inh -1.
Cc1cc(=O)n(-c2ccc(C(=O)O)cc2)[nH]1 was read as Statin myotox sup 14, CFTR F508del cor -2, PglD DTNB 1 and ARNT-TACC3 inh 50*.
For C[C@@H]1CCCCO[C@H](CN(C)C(=O)C2CCCCC2)[C@H](C)CN([C@@H](C)CO)C(=O)c2cc(NC(=O)Nc3cccc4ccccc34)ccc2O1 the results were CFTR F508del cor 2, PglD DTNB 0 and ARNT-TACC3 inh 16.
`Cc1c(Cl)cccc1NC(=O)CNC(=O)C1CC(=O)N(C2CCCC2)C1` (configuration not stated) gave Statin myotox sup -2, CFTR F508del cor 2, PglD DTNB 4 and ARNT-TACC3 inh 5.
COc1ccc(C(=O)C=Cc2ccc3c(c2)OCO3)cc1OC was read as CFTR F508del cor 2.
Screening CCSC1=N/C(=C\c2ccc3c(c2)OCO3)C(=O)S1 returned Statin myotox sup 97*, PglD DTNB 3 and ARNT-TACC3 inh 35.
Screening O=C(O)COc1ccccc1/C=N/NC(=O)c1cc(-c2ccc(F)cc2)nc2ccccc12 returned Statin myotox sup 2, CFTR F508del cor -3, PglD DTNB 2 and ARNT-TACC3 inh 47*.
For CC1=C(C(=O)NC2CCCCC2C)C2(CCC(C)CC2)OC1=O (configuration not stated) the results were Statin myotox sup 13, CFTR F508del cor 9.9*, PglD DTNB -1 and ARNT-TACC3 inh 2.
COc1cc(Br)cc(/C=N/N(CCO)C2=NS(=O)(=O)c3ccccc32)c1OC was read as Statin myotox sup -16, CFTR F508del cor -1, PglD DTNB -5 and ARNT-TACC3 inh 2.
For Cc1ccc(S(=O)(=O)Nc2ccc3c(c2)C(=O)N([C@@H](C)CO)C[C@@H](C)[C@H](CN(C)C(=O)c2ccccc2)OCCCC[C@@H](C)O3)cc1 the results were CFTR F508del cor -2, PglD DTNB 2 and ARNT-TACC3 inh -5.
For Cn1c(=O)c(NCCO)c2c3c(cccc31)C(=O)c1ccccc1-2 the results were PglD DTNB -3.
`O=C(Nc1ccc(F)c(F)c1)C1CCCN(S(=O)(=O)c2cnc[nH]2)C1` (configuration not stated) gave Statin myotox sup 97*, PglD DTNB 3 and ARNT-TACC3 inh -13.

Screening results as filed in PubChem BioAssay.
